# Measured values as given in PubChem BioAssay (NCATS).
# Records with an inconclusive call do not appear. The source made the active and inactive calls. Unless noted, calls follow the shape of the dose curve; as a rule, active = well fitted cell-killing curve with a large enough effect; inconclusive = small, poorly fitted or top-dose-only effect, or effect the other way; inactive = no such curve, though single readings can be large or run the other way.
# Experiments:
# [1] = Quantitative High-Throughput drug screen in 47 multiple myeloma cell lines against the NCATS MIPE library collection: PCM6_Riken cell viability assay (AID 1919870); also: nearly all actives have a fitted effect of over 30% in size; also: potency is read from the fitted curve at half-maximal effect
# In short: (§1)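 ATP-based CellTiter-Glo luminescence after 48 h drug exposure (37 °C, 5% CO2) of 500 myeloma cells per well. DMSO-only wells set 100% viability, media-only wells 0%; MIPE 4.0 library added by pin tool.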
# [2] = Quantitative High-Throughput drug screen in 47 multiple myeloma cell lines against the NCATS MIPE library collection: OPM2_DSMZ cell viability assay (AID 1919872); also: nearly all actives have a fitted effect of over 30% in size; also: potency is read from the fitted curve at half-maximal effect
# In short: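 Luminescent ATP measurement with CellTiter-Glo gives viability, scaled between DMSO-only wells (100%) and media-only wells (0%). Cells, 500 per well, faced library compounds for 48 hours at 37C.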
# [3] = Quantitative High-Throughput drug screen in 47 multiple myeloma cell lines against the NCATS MIPE library collection: KMS28BM_JCRB cell viability assay (AID 1919874); also: nearly all actives have a fitted effect of over 35% in size; also: potency is read from the fitted curve at half-maximal effect
# In short: as §1
# [4] = qHTS drug screen for cell cycle checkpoint inhibitors in PARPi-resistant BRCA-mutant ovarian cancer cell lines. (AID 1963452; calls by dose curve); details: PEO1/OlaR viability, CellTiter-Glo luminescence, 96 h, stronger effect = lower value
# In short: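 PEO1, PEO4 and PEO1/OlaR ovarian cancer cells, 600 per well, exposed 96 h at 37C to a dilution series. Viability read by CellTiter-Glo luminescence, normalized to DMSO and empty wells; activity summarized as Z-AUC.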
# [5] = Quantitative High-Throughput drug screen in 47 multiple myeloma cell lines against the NCATS MIPE library collection: UTMC2_PLB cell viability assay (AID 1919868); also: nearly all actives have a fitted effect of over 55% in size
# In short: as §1
# [6] = Quantitative High-Throughput drug screen in 47 multiple myeloma cell lines against the NCATS MIPE library collection: RPMI8226_ATCC cell viability assay (AID 1919871); also: nearly all actives have a fitted effect of over 30% in size; also: potency is read from the fitted curve at half-maximal effect
# In short: as §1
# [7] = Quantitative High-Throughput drug screen in 47 multiple myeloma cell lines against the NCATS MIPE library collection: PE2_PLB cell viability assay (AID 1919869); also: nearly all actives have a fitted effect of over 35% in size; also: potency is read from the fitted curve at half-maximal effect
# In short: as §1
# [8] = Quantitative High-Throughput drug screen in 47 multiple myeloma cell lines against the NCATS MIPE library collection: KMS11_JCRBsus cell viability assay (AID 1919873); also: nearly all actives have a fitted effect of over 50% in size; also: potency is read from the fitted curve at half-maximal effect
# In short: as §1
# [9] = measured here: PEO1 parental Z-AUC
Structure (SMILES),Potency [1],Potency [2],Potency [3],Z-AUC [4],"Z-AUC [4, 9]",Z-AUC ([4]; measured here: PEO4 Z-AUC),Potency [5],Potency [6],Potency [7],Potency [8]
NC(CO)C(=O)NNCc1ccc(O)c(O)c1O (configuration not stated),inactive,18.7 µM (active),23.5 µM (active),-0.229 (inactive),-0.392,-0.375,–,–,–,–
CCOC(=O)Nc1ccc(NCc2ccc(F)cc2)nc1N,–,inactive,–,-0.444 (inactive),-0.223,-0.051,inactive,inactive,–,–
CCCNCC(O)COc1ccccc1C(=O)CCc1ccccc1 (configuration not stated),inactive,inactive,–,0.52 (inactive),0.498,0.0881,–,–,inactive,–
Cc1cnc(C(=O)NCCc2ccc(S(=O)(=O)NC(=O)NC3CCCCC3)cc2)cn1,16.6 µM (active),inactive,–,0.935 (inactive),0.686,0.444,–,16.6 µM (active),14.8 µM (active),–
NCCS(=O)(=O)O,inactive,inactive,–,1.22 (inactive),0.571,0.568,–,–,–,inactive
Clc1ccc2c(c1)C(N1CCNCC1)=Nc1ccccc1O2,–,inactive,–,–,–,–,–,–,–,–
NC(=O)OCC(COC(N)=O)c1ccccc1,–,inactive,–,0.532 (inactive),1.02,1.07,–,inactive,inactive,–
COc1nc(C)nc(Cl)c1NC1=NCCN1,–,inactive,inactive,-0.0792 (inactive),-0.161,0.307,–,–,–,inactive
CN1CCN(C2=Nc3cc(Cl)ccc3Nc3ccccc32)CC1,–,inactive,inactive,0.802 (inactive),0.75,0.32,–,inactive,–,–
CC(COc1ccccc1)N(CCCl)Cc1ccccc1 (configuration not stated),–,inactive,18.7 µM (active),1.41 (inactive),1.02,1.15,–,inactive,–,inactive
CC1(CN2CCC(n3c(=O)[nH]c4ccccc43)CC2)OCc2ccccc2-n2cccc21 (configuration not stated),–,inactive,–,1.14 (inactive),0.846,0.865,–,–,13.2 µM (active),–
COc1cc2nc(N3CCN(C(=O)C4COc5ccccc5O4)CC3)nc(N)c2cc1OC (configuration not stated),20.9 µM (active),inactive,16.6 µM (active),–,–,–,–,16.6 µM (active),–,18.7 µM (active)
Cc1cn([C@H]2C[C@H](N=[N+]=[N-])[C@@H](CO)O2)c(=O)[nH]c1=O,14.8 µM (active),inactive,inactive,–,–,–,–,inactive,–,inactive
Cc1ccc(C(=O)Nc2ccc(S(=O)(=O)O)c3cc(S(=O)(=O)O)cc(S(=O)(=O)O)c23)cc1NC(=O)c1cccc(NC(=O)Nc2cccc(C(=O)Nc3cc(C(=O)Nc4ccc(S(=O)(=O)O)c5cc(S(=O)(=O)O)cc(S(=O)(=O)O)c45)ccc3C)c2)c1,–,–,inactive,0.147 (inactive),0.903,0.677,–,–,–,–
CCOC(=O)c1ncn2c1CN(C)C(=O)c1cc(F)ccc1-2,inactive,inactive,inactive,1.34 (inactive),1.08,1.29,–,2.64 µM (active),–,–
CC(C)Cc1ccc(C(C)C(=O)O)cc1 (configuration not stated),–,inactive,–,1.42 (inactive),1.49,1.2,inactive,inactive,–,inactive
O=C(CCCN1CCC(O)(c2ccc(Cl)cc2)CC1)c1ccc(F)cc1,–,inactive,–,–,–,–,–,–,–,23.5 µM (active)
CC1(C)O[C@H]2CC(=O)OC[C@]23[C@H]2CC[C@@]4(C)[C@H](c5ccoc5)OC(=O)[C@H]5O[C@]54[C@]2(C)C(=O)C[C@@H]13,–,inactive,inactive,–,–,–,–,inactive,inactive,inactive
Cc1cc(C(C)(C)C)cc(C)c1CC1=NCCN1,–,inactive,–,0.735 (inactive),0.684,0.966,inactive,inactive,–,inactive
CCC1(C)CC(=O)NC1=O (configuration not stated),inactive,–,inactive,1.49 (inactive),1.31,1.61,–,inactive,inactive,inactive
